According to ChEMBL document CHEMBL1201862, “PubChem BioAssay data set” (2004):
About 5,800 (2.1%) of roughly 270,000 compounds were called active. Another 16% or so got no clear call; they are omitted. The calls are words filed in the database; no cut-off is given here. Shown is part of a subset that was picked to be rich in actives.

Each compound was assayed against Microtubule-associated protein tau (Homo sapiens) (UniProt P10636) (assay: qHTS for Inhibitors of Tau Fibril Formation, Thioflavin T Binding. [Related pubchem assays: 596 ]).
Microtubule-associated protein tau (Homo sapiens), sequence (P10636 whole entry): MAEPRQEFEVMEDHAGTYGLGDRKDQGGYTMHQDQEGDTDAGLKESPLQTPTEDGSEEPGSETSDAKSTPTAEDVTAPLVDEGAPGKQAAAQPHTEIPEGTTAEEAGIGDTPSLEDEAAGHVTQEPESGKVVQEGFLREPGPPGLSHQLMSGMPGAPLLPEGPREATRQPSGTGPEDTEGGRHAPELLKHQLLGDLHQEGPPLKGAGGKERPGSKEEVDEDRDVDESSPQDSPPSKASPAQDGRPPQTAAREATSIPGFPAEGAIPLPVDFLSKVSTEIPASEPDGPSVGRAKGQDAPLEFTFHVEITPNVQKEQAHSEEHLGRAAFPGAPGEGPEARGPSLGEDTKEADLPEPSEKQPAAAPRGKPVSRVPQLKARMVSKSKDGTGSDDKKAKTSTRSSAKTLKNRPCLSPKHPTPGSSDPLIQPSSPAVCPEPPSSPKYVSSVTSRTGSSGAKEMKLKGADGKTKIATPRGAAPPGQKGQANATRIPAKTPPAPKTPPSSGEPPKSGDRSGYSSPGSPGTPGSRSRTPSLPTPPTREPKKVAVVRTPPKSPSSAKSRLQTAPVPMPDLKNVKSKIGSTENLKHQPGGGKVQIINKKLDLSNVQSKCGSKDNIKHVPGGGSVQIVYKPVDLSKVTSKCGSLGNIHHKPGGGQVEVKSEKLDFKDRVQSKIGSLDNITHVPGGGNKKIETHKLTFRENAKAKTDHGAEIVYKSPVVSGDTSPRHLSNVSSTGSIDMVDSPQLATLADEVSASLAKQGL

Row | Structure (SMILES) | Potency
1 | Cl[Te]1(Cl)OCCO1 | 5.62 µM (active)
